# From PubChem
# AMPAR-TARP mod: GluA2-stargazin AMPA receptor complex modulation | HEK293 GluA2+stargazin, membrane potential dye (FDSS), glutamate EC50; hits were called plate by plate, in both directions | calls only at 30 µM | actives 3.5% (n = 40,000) | AID 1259245;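 active = any of four per-well response measures lying three or more SD from its plate-wide compound average, in either direction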
# GIRK2 activator: Activates human GIRK2-containing potassium channels; P48051; HEK293 GIRK2/NPY4 cells, thallium flux fluorescence; activation (% efficacy), % for hits at 37.5 µM; 34,000 tested, under 10 active;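 active = primary screen hit, no activity in plain HEK293 cells, and in GIRK2-only cells above 5% efficacy rising with concentration; inactive = the rest, including fluorescent compounds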;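 also: efficacy is normalized control-subtracted fluorescence 15 s after thallium addition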
# Calls only; n = inactive; x = not tested or not shown; + = active, no number. The full list was thinned out, with hits kept by preference.
SMILES,AMPAR-TARP mod,GIRK2 activator
CC1(C)N=C(SCC(=O)Nc2ccc(F)cc2F)C(c2ccc(Cl)cc2)=N1,+,n
CCc1ccccc1NC(=O)Cn1c(=O)n(Cc2ccccc2)c(=O)c2c1c1cc(C)ccc1n2C,n,x
COc1ccccc1C(=O)N1CCN(c2ccc(-c3ccccc3C)nn2)CC1,n,n
O=C(CN1C(=O)c2ccccc2S1(=O)=O)NC1CCCCCC1,n,n
Cn1ccc(C(=O)N=c2sc3cc4c(cc3n2C)OCCO4)n1,n,n
COc1nn(C)cc1C(=O)NCC(O)(c1ccccc1)C1CC1 (centres undefined),n,x
Cc1ccc(C)c(Sc2cc(N3CCC(C(=O)NCC(C)C)CC3)ncn2)c1,n,n
Cc1ccc(S(=O)(=O)N2CCN(CCn3cccn3)CC2)c(C)c1,+,n
COc1ccc(-c2nnc(NC(C)=O)o2)cc1OC,+,n
COc1ccc(C)c2sc(NC(=O)c3cc(C)no3)nc12,+,n
CCOc1cc(-c2nnc(NC(=O)c3ccnn3C)o2)cc(OCC)c1OCC,x,n
CCCCNS(=O)(=O)CCCOc1ccc2c(c1)OCO2,n,n
COc1ccc(-c2nnc(NC(C)=O)o2)c(OC)c1,+,x
CC(C)c1cc(=O)[nH]c(-n2nc(C3CC3)cc2NC(=O)COc2ccc3ccccc3c2)n1,n,n
O=C(Nc1c2c(nn1-c1ccc(F)cc1)CSC2)C(=O)N1CCCC1,+,x
Cc1cnc2c(c1SCC(=O)N(C(C)C)C(C)C)c(=O)n(C)c(=O)n2C,n,n
COc1ccc(S(=O)(=O)N2CCN(c3ccc(Nc4ccccn4)nn3)CC2)cc1,n,n
CCOc1ccccc1NC(=O)Cn1cc(-c2ccccc2)c2ncn(CCOC)c(=O)c21,n,n
COc1ccc(-n2nc3c(c2NC(=O)C(=O)N2CCCC2)CSC3)cc1,+,n
O=C(CN1CCN(Cc2ccc(F)cc2)CC1)Nc1ccc(F)cc1,n,x
COc1ccc(Nc2cc(C)nc(NCCNC(=O)c3cnccn3)n2)cc1,+,n
O=C(Nc1ccccc1Br)c1n[nH]nc1Nc1cccc(Cl)c1,n,n
COc1ccc(-c2ccc(=O)n(CCCC(=O)N3CCc4ccccc43)n2)cc1OC,n,n
O=C(Nc1cc(-c2ccccc2)nn1CCO)c1ccc(Cl)s1,+,n
COc1ccc(S(=O)(=O)N2CCCCC2CC(=O)NCc2ccccc2Cl)cc1 (centres undefined),+,x
SMILES,AMPAR-TARP mod,GIRK2 activator
COc1ccc(CCS(=O)(=O)Nc2ccc3c(c2)N(C(=O)c2ccco2)CC3)cc1,n,n
C=CCNC(=O)C(=O)NCC1CCN(C)CC1,n,n
Cc1cc(Cl)cc2sc(NC(=O)c3ccn(C)n3)nc12,n,n
O=C(c1ccsc1)N(CCc1cccs1)Cc1ccco1,x,n
COc1ccccc1N1CCN(S(=O)(=O)c2ccc(F)c(C(=O)Nc3ccc(Cl)cc3)c2)CC1,+,x
O=C(NCCc1csc(-c2ccc(F)cc2)n1)C(=O)Nc1ccon1,n,n
COC(=O)N1CCC(CN)CC1,n,n
COC(=O)NCC(O)Cc1ccccc1 (centres undefined),n,n
CCCCN1CC(c2nc3ccccc3n2CCOc2ccccc2Cl)CC1=O (centres undefined),n,x
CCOC(=O)c1ccccc1NC(=O)CN1CCCN(Cc2ccccc2Cl)S1(=O)=O,+,n
CC(=O)Cc1nsc(NC(=O)c2cc(-c3ccc([N+](=O)[O-])cc3)oc2C)n1,+,n
OC(COCC(c1ccccc1)c1ccccc1)CN1CCc2ccccc2C1 (centres undefined),x,n
CCOC(=O)c1sc2cccc(F)c2c1S(=O)(=O)Nc1ccc(OC)cc1OC,n,x
CN(C)C(CNC(=O)Cc1cccc2ccccc12)c1ccc(F)cc1 (centres undefined),n,x
O=C(CSc1cc(N2CCCC2)ncn1)OCc1ccccc1,n,n
O=[N+]([O-])c1ccc(NS(=O)(=O)c2ccc3ccccc3c2)cc1,+,x
Cc1nc(C)c(CC(=O)NCc2ccccc2OC(F)(F)F)s1,n,n
CS(=O)(=O)c1ccc(Nc2nc(CC(=O)NCc3c(F)cccc3F)cs2)cc1,n,n
Cc1nnsc1C(=O)N1CCC(CNC(=O)Nc2ccccc2C(F)(F)F)CC1,n,n
O=C(c1ccc(Br)o1)N1CCC(c2cccs2)CC1,n,n
CC(=O)N1CCN(c2c(C)cnc3c2c(=O)n(CC(=O)NC2CCCC2)c(=O)n3C)CC1,n,x
CCn1nc(C)cc1C(=O)N(CCCN(C)C)c1nc2c(OC)ccc(Cl)c2s1,n,n
COc1ccccc1C1(C(=O)N2CCC(c3ccsc3)CC2)CCOCC1,+,n
O=C(NCC(O)c1ccc(C(F)(F)F)cc1)Nc1cccs1 (centres undefined),+,x
CCc1ccc(Oc2cc(N3CCC(C(=O)NCc4ccc(SC)cc4)CC3)ncn2)cc1,n,n
SMILES,AMPAR-TARP mod,GIRK2 activator
O=S(=O)(NC1(c2nc(-c3cnccn3)no2)CCCCC1)c1ccc(F)c(Cl)c1,+,n
COc1ccc2nc(-c3ccc(C)c(NS(=O)(=O)c4cc(C)ccc4OC)c3)cn2n1,x,n
COc1ccc(NC(=O)Cn2c(=O)n(C(C)C)c(=O)c3nscc32)cc1Cl,n,n
COCCNC(=O)C(=O)NCc1ccco1,n,n
Cn1c(-c2ccccn2)nn(CCNC(=O)NCc2cccs2)c1=O,n,n
COc1cc(C)c(S(=O)(=O)NCCCN2CCOCC2)cc1C,n,x
CCOC(=O)N1CCN(C(=O)Cn2cnc(-c3ccc(C)cc3)cc2=O)CC1,n,n
COCCn1c(=O)c2c(nc3n2CC(C)CN3c2ccc(Br)cc2)n(C)c1=O (centres undefined),+,x
O=C(Nc1cc(-c2ccccc2)nn1CCO)c1ccco1,n,n
CCCC(=O)NCCOc1ccc2nnc(-c3cccc(OC)c3)n2n1,n,n
Cc1cccc(C)c1N1CCN(C(=O)N2CCCCCC2)CC1,n,x
O=C(NCC(O)c1ccc(C(F)(F)F)cc1)C12CC3CC(CC(C3)C1)C2 (centres undefined),x,n
COc1ccc(-c2nnc(-c3ccncc3)o2)cc1OC,+,x
COc1cc([N+](=O)[O-])cc2sc(NC(=O)c3ccno3)nc12,+,n
COc1cccc(-n2nnc3c(N4CCN(C(=O)Cc5cccc6ccccc56)CC4)ncnc32)c1,n,x
O=C(CS(=O)(=O)c1ccc(Cl)s1)Nc1ccc(Oc2ccccc2)cc1,n,n
Cc1noc(C2CN(C(=O)COc3cccc4c3OC(C)(C)C4)C2)n1,n,n
O=C(C1CC1)N1CCc2ccc(NS(=O)(=O)c3ccc4c(c3)OCCO4)cc21,n,n
CC(C)c1ccc(-n2nnc(C(=O)NC3CCCCC3)c2N)cc1,n,n
Cc1cn(C)nc1C(=O)Nc1nc2ccc(S(C)(=O)=O)cc2s1,+,n
COc1ccc(C(=O)/C=C/c2ccccc2Cl)c(OC)c1,n,x
CCOc1cc(C(=O)NCc2ccsc2)cc(OCC)c1OCC,n,n
CCCc1ccc(S(=O)(=O)Nc2ccc3c(c2)N(C(=O)C(C)(C)C)CC3)cc1,+,n
Cn1nnc2c(SCC(=O)N3CCCC3)ncnc21,n,n
COc1ccc(S(=O)(=O)N2CCN(c3ccc(-c4cccs4)nn3)CC2)cc1OC,n,n
CCc1ccccc1NC(=O)Cn1c(=O)n(C2CC2)c(=O)c2nscc21,+,n
COc1ccc(/C=C/C(=O)c2cc(Cl)cc(Cl)c2O)cc1OC,n,x
Cc1nn(C2CCS(=O)(=O)C2)c2nc(-c3cccs3)cc(C(=O)Nc3ccc(F)cc3)c12 (centres undefined),n,n
